Source: PubChem BioAssay
The full list was thinned out, with hits kept by preference.
nsP2pro inh – inhibitors of chikungunya virus nsP2 protease | Q8JUX6 | FRET peptide cleavage, nsP2pro, fluorescence 1 h | Potency, µM (series often up to 24.9 µM), actives largely listed as inhibitors | 31,000 compounds, 1.1% hits | AID 1964107; calls by dose curve; note: nearly all actives have a fitted effect of over 60% in size
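FRET cleavage of 2.5 uM peptide 2 by 150 nM CHIKV protease domain at pH 8.0 (Tris, Tween 20). Compounds at 7 concentrations (up to 25 uM) preincubated 15 min. Fluorescence read after 1 h at room temperature.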
A number is an active result; . = inactive; ! = not active in a repeat; [ ] = remark or other dose.

SMILES	nsP2pro inh
CCCCN1CCCc2cc(CN(CCCN3CCOCC3)C(=O)Nc3ccc(OCC)cc3)ccc21	.
CCOc1cccc(C(=O)Nc2ccc(S(=O)(=O)N(Cc3ccccc3)c3ccccc3)cc2)c1	.
COc1ccc(Nc2ccc3c(n2)CN(Cc2ccccc2C)C(=O)CO3)cc1	4.5µM
Cc1cc(F)ccc1S(=O)(=O)Nc1cc2c(C(=O)O)c(C)oc2c2ccccc12	.
Cn1c(CN2CCCCC2)nc2cc(NC(=O)c3ccc(Cl)cc3)ccc21	.
O=C(c1nc2c(o1)CCN(Cc1cccc(F)c1)CC2)N1CCOCC1	2.8µM
CC(=O)c1ccc(N2C(=O)N(CC(=O)c3ccc(C)cc3)c3ccccc3S2(=O)=O)cc1	.
Cc1cc(-c2nnc3n2CCCCC3)c(C)n1-c1cccnc1	.
CCCCN(CCCNC(=O)c1ccc(Sc2ccc(Cl)cc2)c(NC(C)=O)c1)c1ccccc1	.
CC(=O)OCC1OC(OC2COC(OC3COC(OC4C(OC5C(CO)OC(OC6CCC7(C)C(CCC8(C)C7CC=C7C9CC(C)(C)CCC9(C(=O)OC9OC(CO)C(O)C(O)C9OC9OCC(OC%10OCC(O)(CO)C%10O)C(O)C9O)C(O)CC78C)C6(C)C)C(O)C5O)OCC(O)C4O)C(O)C3O)C(O)C2O)C(OC(=O)/C=C/c2ccccc2)C(O)C1OC(C)=O (centres undefined)	.[2.68 µM]
COc1cc(/C=C/C(=O)O)ccc1O	.
C[C@H](O)C(O)(C(=O)OCc1ccccc1NC(=O)CCC(N)C(=O)O)[C@H](C)O (some centres undefined)	.
COc1ccc(C(=O)Nc2cc(NC(=O)c3ccco3)ccc2OC)cc1Cl	.
O=C(N[C@H]1CO[C@H]2[C@@H]1OC[C@@H]2Nc1nccc(-c2ccco2)n1)c1ccco1	1µM
CC1(C)CC2C(O)c3cocc3CC(C)(O)C2C1 (centres undefined)	.
CC(=O)c1c(C)oc2c1cc(NS(=O)(=O)c1c(C)cc(C)cc1C)c1ccccc12	.
Cc1ccccc1OC1=NS(=O)(=O)c2ccccc21	.
CCOC(=O)c1ccc(N2C(=O)c3[nH]nc(-c4ccc(OCC)cc4)c3C2c2cccs2)cc1 (centres undefined)	.
O=C(CSc1ncc2c(n1)-c1cc(Cl)ccc1N(Cc1ccccc1F)S2(=O)=O)Nc1cccc(C(F)(F)F)c1	.
COc1ccc2nc(S(=O)Cc3ncc(C)c(OC)c3C)[nH]c2c1 (centres undefined)	10µM!
Cc1cc(NC(=O)Nc2nnc(N(C)C3CCCCC3)s2)ccc1Br	.
CCN1CCN(c2ncc3c(n2)CCN(Cc2ccc(OC)c(OC)c2)C3)CC1	11.2µM
Cc1ccccc1C(C(=O)NC1CCCCC1)N(C(=O)Cn1cnc2ccccc21)c1cccc(F)c1 (centres undefined)	.
COc1ccccc1C(c1c(O)cc(C)n(Cc2ccco2)c1=O)N1CCCCC1 (centres undefined)	.
C=C1C[C@]23C[C@H]1[C@@H](O)C[C@H]2[C@@]12C=C[C@H](O)[C@@](C)(C(=O)O1)[C@H]2[C@@H]3C(=O)O	.
SMILES	nsP2pro inh
COc1ccc(-c2cc([C@H]3CN4CC[C@H]3C[C@@H]4CN)nc(C)n2)cc1OC	.
COc1cc(O)c(C(CC(=O)N2CCCC(C#N)C2)c2ccc3c(c2)OCO3)c(OC)c1 (centres undefined)	.
CCCn1c2ccccc2c2cnn(CC(=O)NCCc3ccc(OC)cc3OC)c(=O)c21	.
O=C(Nc1ccc(-c2nc3ccccc3[nH]2)cc1)c1ccc2ncsc2c1	11µM
NC(=O)[C@@H](Cc1c[nH]c2ccccc12)NC(=O)[C@@H]1CN(S(=O)(=O)c2ccccc2)CCN1C(=O)C1CCNCC1	.
COCC(=O)N1c2nc(C(C)C)nn2C2(CCCCC2)[C@@H]2CCCC[C@@H]21	11µM
CCN1CCN(C(=O)C23CCC=C2N(C2CCCC2)C(=O)CC3)CC1 (centres undefined)	.
COc1ccc2c(c1)[nH]c1c(C)nccc12	.
Cc1ccc(S(=O)(=O)Nc2cc([N+](=O)[O-])ccc2C(=O)Nc2nc(-c3ccccc3)cs2)cc1	.
Cc1cccc(NC(=O)CN2CCC(c3ccccn3)CC2)c1	.
CCC(=O)NC(c1cccs1)c1cc([N+](=O)[O-])c2cccnc2c1OC (centres undefined)	.
O=C(Nc1ccc([N+](=O)[O-])cc1)Nc1ccc([N+](=O)[O-])cc1	.
COC(=O)C1CCc2sc(NC(=O)Cc3ccccc3)c(C(=O)Nc3ccc(Cl)cc3)c21 (centres undefined)	.
CCCCC(=O)O	.
O=C(NCc1nnc(-c2cc3ccccc3[nH]2)s1)c1ccccc1	.
CC1=C(C(=O)Nc2ccc(C)cc2C)C(c2ccccc2)n2nc(SCC(=O)c3ccc(C)cc3)nc2N1 (centres undefined)	.
O=C(NCc1ccccc1Cl)C1CCN(S(=O)(=O)c2ccc3c(c2)CCCN3C(=O)C2CCC2)CC1	.
Cc1nc2scc(CC(=O)N3CCOCC3)n2c(=O)c1-c1cc(C)n(-c2ccc(F)cc2)n1	.
COc1ccc(-c2cc(-c3ccncc3)cn3cncc23)cc1	.
CC1=C(c2ccc(Cl)cc2)S(=O)(=O)N=C1N1CCC(C(=O)NCCc2ccco2)CC1	11µM
CCCCCCCCCC(=O)O	.
O=C(Nc1cccc(Cc2ccccc2)c1)c1ccc(-c2cccc([N+](=O)[O-])c2)o1	.
Cn1c(C(=O)Nc2ccc3c(c2)OCO3)cc2c1CCN(Cc1cccc(F)c1)C2	.
CN1CCN(c2cccc(Nc3nc4c(-c5ccc(S(C)(=O)=O)cc5)cccn4n3)c2)CC1	.
CC(Sc1nc2c([nH]c3ccccc32)c(=O)n1-c1ccccc1)c1ccccc1 (centres undefined)	.
SMILES	nsP2pro inh
CCC1CCCCN1CCCNC(=O)c1c(O)nc2c(C)cccn2c1=O (centres undefined)	.
O=c1cc(-c2ccncc2)oc2c(-c3cccc(CO)c3)nccc12	14µM
O=C(Nc1ccc(-c2cn[nH]c2)cc1)Nc1nnc(-c2ccncc2)s1	.
CCC[C@@H](NC(=O)[C@@H]1[C@H]2CCC[C@@H]2CN1C(=O)[C@@H](NC(=O)[C@@H](NC(=O)c1cnccn1)C1CCCCC1)C(C)(C)C)C(=O)C(=O)NC1CC1	7.9µM
Cc1cc(C(=O)N2CCC(OCCOc3ccc(F)cc3)CC2)nn1C	.
CN1CCN(c2ccc(NC(=O)CN(C)Cc3c(O)ccc4ccccc34)cc2)CC1	13µM
COc1ccc(-c2onc(C)c2C)cc1S(=O)(=O)NCC1CCN(Cc2ccccc2F)CC1	.
O=C1CCC(CNS(=O)(=O)c2cccnc2)CCN1Cc1ccccc1 (centres undefined)	.
O=c1ccc(-c2cccs2)c2n1C[C@H]1C[C@@H]2CN(S(=O)(=O)c2ccccc2)C1	16µM
CO/N=C(\C(=O)N[C@@H]1C(=O)N2C(C(=O)O)=C(CSc3cnns3)CS[C@H]12)c1csc(N)n1	.
O=C(COc1ccccc1)N[C@H]1CO[C@H]2[C@@H]1OC[C@@H]2Nc1nccc(-c2ccco2)n1	13µM
O=C(c1cccc([N+](=O)[O-])c1)N1c2ncnn2C2(CCCCC2)[C@@H]2CCCC[C@@H]21	.
Cn1cc(-c2cnc(Nc3ccc(F)c(Cl)c3)c3c2CCO3)cn1	8.9µM
C[C@@](Cc1ccc(O)c(O)c1)(NN)C(=O)O	11.1µM
c1ccc(-n2ccc(-c3nnc4n3CCCCC4)c2)cc1	13µM
O=C(OCc1ccccc1O[C@@H]1O[C@H](CO)[C@@H](O)[C@H](O)[C@H]1O)C1(O)C=CCCC1O (some centres undefined)	.
CCNC(=O)NCCCOc1cccc(CN2CCCCC2)c1	.
O=C(Cn1c(=O)oc2cc(S(=O)(=O)N3CCCCC3)ccc21)NCc1ccc(Cl)cc1	.
CCN1C[C@]2(OC(=O)c3ccccc3NC(C)=O)CC[C@H](OC)[C@@]34[C@@H]2C[C@@H]([C@@H]13)[C@@]1(O)C[C@H](OC)[C@H]2C[C@@H]4[C@]1(O)[C@H]2OC	.
C=C1C(=O)O[C@H]2[C@H]1[C@@H](OC(=O)/C(C)=C\C)C[C@]1(C)O[C@@H]1[C@H]1O[C@H]1C(=C)[C@H]2O	.
Cn1cc(-c2ccc(F)c(C(F)(F)F)c2)nc1C1CCN(c2ncnc3[nH]ncc23)CC1	.
CCSc1ncc(Cl)c(C(=O)Nc2c(C(=O)Nc3ccc(Cl)cc3)oc3ccccc23)n1	.
